# Results reported in PubChem BioAssay (Tox21).
# Unmarked numbers belong to inactive results. Inconclusive results are not listed. Where a call stands in place of a potency, no number is given. Calls of active or inactive are those of the source. Calls follow the shape of the dose curve; as a rule, active = well fitted curve in the direction sought with a large enough effect in the repeat runs; inconclusive = weak or mixed curves; inactive = no such curve, though single readings can be large; an effect the other way counts as inactive or inconclusive.
# Legend:
# [1] = Caspase-3/7 induction in CHO-K1 cells by small molecules, qHTS cell viability counter screen (AID 1346979); also: nearly all actives have a fitted effect of over 35% in size; also: potency is read from the fitted curve at half-maximal effect
# Method in brief: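 CellTiter-Fluor viability check, qHTS format: wild-type CHO-K1, 16hr compound treatment, 1hr reagent incubation, fluorescence read.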
# [2] = Caspase-3/7 induction in CHO-K1 cells by small molecules, qHTS assay (AID 1346980); also: nearly all actives have a fitted effect of over 15% in size
# Method in brief: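 Luminescent Caspase-Glo 3/7 read (30min, room temperature) quantified apoptosis induction. Cells were wild-type CHO-K1, treated with compound for 17hr at 37 C and 5% CO2.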
# [3] = target: Nuclear receptor subfamily 1 group I member 2 (Homo sapiens) (UniProt O75469); assay: Human pregnane X receptor (PXR) small molecule agonists, qHTS assay (AID 1346982); also: nearly all actives have a fitted effect of over 35% in size; also: potency is read from the fitted curve at half-maximal effect
# Chain of Nuclear receptor subfamily 1 group I member 2 (Homo sapiens) (O75469 whole entry, looked up): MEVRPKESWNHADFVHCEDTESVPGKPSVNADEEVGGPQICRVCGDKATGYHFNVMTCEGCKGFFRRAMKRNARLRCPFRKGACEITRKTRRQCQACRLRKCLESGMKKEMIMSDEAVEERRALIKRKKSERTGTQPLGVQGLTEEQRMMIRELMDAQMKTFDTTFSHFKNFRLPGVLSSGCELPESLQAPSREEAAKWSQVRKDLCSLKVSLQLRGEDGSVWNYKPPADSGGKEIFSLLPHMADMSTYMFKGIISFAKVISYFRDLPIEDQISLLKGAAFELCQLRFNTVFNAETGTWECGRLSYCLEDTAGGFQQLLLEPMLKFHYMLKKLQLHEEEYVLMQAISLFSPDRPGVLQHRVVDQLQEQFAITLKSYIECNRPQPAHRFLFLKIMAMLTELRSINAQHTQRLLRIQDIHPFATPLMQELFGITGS
# Method in brief: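 Tox21 qHTS; PXR-Luc HepG2; compounds pinned from DMSO; 24 hr, 37 C; ONE-Glo luciferase detection, 30 min room temperature.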
# [4] = target: Cytochrome P450 2D6 (Homo sapiens) (UniProt P10635); assay: Cytochrome P450 Family 2 Subfamily D Member 6 (CYP2D6) small molecule antagonists: luciferase reporter qHTS assay (AID 1671196); also: nearly all actives have a fitted effect of over 50% in size; also: potency is read from the fitted curve at half-maximal effect
# Chain of Cytochrome P450 2D6 (Homo sapiens) (P10635 whole entry, looked up): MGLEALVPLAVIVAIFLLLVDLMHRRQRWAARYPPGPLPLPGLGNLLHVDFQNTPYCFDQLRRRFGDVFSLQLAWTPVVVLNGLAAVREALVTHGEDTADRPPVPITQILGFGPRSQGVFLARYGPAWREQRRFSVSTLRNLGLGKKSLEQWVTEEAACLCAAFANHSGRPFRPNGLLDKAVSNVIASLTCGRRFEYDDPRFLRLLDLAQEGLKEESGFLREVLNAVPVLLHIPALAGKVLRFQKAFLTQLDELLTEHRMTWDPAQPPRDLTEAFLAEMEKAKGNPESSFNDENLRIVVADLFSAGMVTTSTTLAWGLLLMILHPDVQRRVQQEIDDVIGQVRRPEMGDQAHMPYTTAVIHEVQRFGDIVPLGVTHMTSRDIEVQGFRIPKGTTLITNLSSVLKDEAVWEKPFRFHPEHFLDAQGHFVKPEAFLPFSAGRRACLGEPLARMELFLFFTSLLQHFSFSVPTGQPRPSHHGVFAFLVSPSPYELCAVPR
# Method in brief: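 Room-temperature luminescent CYP2D6 activity assay: compound preincubated 10 min with enzyme–substrate mix, NADPH-initiated reaction 1 h, detection reagent 20 min before reading.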
# [5] = target: Cytochrome P450 2C19 (Homo sapiens) (UniProt P33261); assay: Cytochrome P450 Family 2 Subfamily C Member 19 (CYP2C19) small molecule antagonists: luciferase reporter qHTS assay (AID 1671197); also: nearly all actives have a fitted effect of over 65% in size; also: potency is read from the fitted curve at half-maximal effect
# Chain of Cytochrome P450 2C19 (Homo sapiens) (P33261 whole entry, looked up): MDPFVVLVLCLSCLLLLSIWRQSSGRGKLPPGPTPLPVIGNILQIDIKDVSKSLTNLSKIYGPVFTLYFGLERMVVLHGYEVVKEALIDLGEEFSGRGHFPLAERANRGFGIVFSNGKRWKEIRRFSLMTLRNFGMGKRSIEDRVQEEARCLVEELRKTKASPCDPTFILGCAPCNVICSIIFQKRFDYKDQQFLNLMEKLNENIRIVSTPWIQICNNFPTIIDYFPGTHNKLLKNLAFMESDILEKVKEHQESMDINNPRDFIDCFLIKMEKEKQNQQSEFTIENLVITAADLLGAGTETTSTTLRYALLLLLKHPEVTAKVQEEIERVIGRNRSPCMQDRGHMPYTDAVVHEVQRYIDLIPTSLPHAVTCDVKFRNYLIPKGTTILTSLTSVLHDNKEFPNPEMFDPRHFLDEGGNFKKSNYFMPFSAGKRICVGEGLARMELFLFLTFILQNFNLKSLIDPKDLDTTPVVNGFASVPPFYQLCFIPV
# Method in brief: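 Quantitative high-throughput screen of the Tox21 library using CYP2C19 with proluciferin substrate. Reaction: NADPH regeneration, 37C, 1 h, after 10 min compound preincubation at room temperature. Readout: luminescence.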
# [6] = Caspase-3/7 induction in HepG2 cells by small molecules, qHTS assay (AID 1346978); also: nearly all actives have a fitted effect of over 15% in size; also: potency is read from the fitted curve at half-maximal effect
# Method in brief: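 Caspase-3/7 induction was measured by Caspase-Glo 3/7 luminescence (30 min, room temperature) after a 17 hr compound exposure of wild-type HepG2 cells seeded at 2,000 per well and pre-incubated 5 hr.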
# [7] = Caspase-3/7 induction in HepG2 cells by small molecules, qHTS cell viability counter screen (AID 1346981); also: nearly all actives have a fitted effect of over 30% in size; also: potency is read from the fitted curve at half-maximal effect
# Method in brief: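 After a 5-hr attachment period at 37 C and 5% CO2, wild-type HepG2 cells received compounds in DMSO. Sixteen hours later CellTiter-Fluor was dispensed and the fluorescent signal quantified after a further hour.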
# [8] = target: Nuclear receptor subfamily 1 group I member 2 (Rattus norvegicus) (UniProt Q9R1A7); assay: Rat pregnane X receptor (rPXR) activation by small molecules, qHTS assay (AID 1346983); details: rPXR luciferase reporter cells, One-Glo luminescence, 24 h; max activation: active compounds read high; also: nearly all actives have a fitted effect of over 20% in size
# Chain of Nuclear receptor subfamily 1 group I member 2 (Rattus norvegicus) (Q9R1A7 whole entry, looked up): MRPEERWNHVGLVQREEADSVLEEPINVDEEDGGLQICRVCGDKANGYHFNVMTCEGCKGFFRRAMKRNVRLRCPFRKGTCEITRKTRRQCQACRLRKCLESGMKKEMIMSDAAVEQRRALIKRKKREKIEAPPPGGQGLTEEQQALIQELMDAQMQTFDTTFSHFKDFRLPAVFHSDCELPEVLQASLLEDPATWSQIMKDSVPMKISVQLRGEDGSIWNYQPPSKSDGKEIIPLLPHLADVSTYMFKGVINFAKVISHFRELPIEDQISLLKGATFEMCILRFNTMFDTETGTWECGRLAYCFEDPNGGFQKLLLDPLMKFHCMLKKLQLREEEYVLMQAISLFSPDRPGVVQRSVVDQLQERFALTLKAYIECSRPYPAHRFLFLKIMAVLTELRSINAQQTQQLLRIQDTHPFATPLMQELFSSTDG
# Method in brief: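 Luminescent readout (One-Glo luciferase, 30 min room temperature) followed 24 hr compound treatment at 37 C of rPXR cells plated 2,000 per well and preincubated 5hr; qHTS format with compounds delivered in DMSO.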
# [9] = target: Nuclear receptor subfamily 1 group I member 2 (Homo sapiens) (UniProt O75469); assay: CYP3A4 induction through human pregnane X receptor (PXR) by small molecules, qHTS assay (AID 1346984); also: nearly all actives have a fitted effect of over 40% in size
# Method in brief: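 Cells (DPX-2; HepG2 with PXR element plus CYP3A4-promoter luciferase) settled 5hr, then were treated 24hr at 37C. A 3hr, 3uM-final Luciferin-IPA step preceded luminescence measurement with One-Glo.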
# [10] = target: Nuclear receptor subfamily 1 group I member 2 (Homo sapiens) (UniProt O75469); assay: Human pregnane X receptor (PXR) activation by small molecules, qHTS assay (AID 1346985); also: nearly all actives have a fitted effect of over 40% in size; also: potency is read from the fitted curve at half-maximal effect
# Method in brief: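 DPX-2 cells (HepG2 co-transfected with a PXR response element and a CYP3A4-promoter luciferase construct) were seeded at 2,000 per well, rested 5 hr at 37C, then exposed to DMSO-dissolved compounds for 24 hr. Activation was read as luciferase luminescence.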
SMILES,Potency [1],outcome [2],Potency [3],Potency [4],Potency [5],Potency [6],Potency [7],max activation [8],Potency [9],Potency [10]
O=C1OC(=O)c2c(Br)c(Br)c(Br)c(Br)c21,inactive,inactive,inactive,inactive,inactive,–,–,–,–,–
CC(=O)OCCC(C)CC(C)(C)C (stereo unspecified),–,inactive,inactive,71 µM (active),inactive,inactive,inactive,–,–,–
CCCCCCCCCCCCCOS(=O)(=O)O,–,inactive,inactive,inactive,inactive,inactive,inactive,–,–,–
CNS(=O)(=O)c1cc(C(=O)N2CCC(CCN3C4CCC3CC(n3c(C)nc5ccccc53)C4)(c3cccc(F)c3)CC2)c(Cl)cc1F (stereo unspecified),17.2 µM (active),inactive,inactive,25.2 µM (active),63.3 µM (active),–,13.7 µM (active),–,–,–
C=C(C)C(=O)OCCC(F)(F)C(F)(F)C(F)(F)C(F)(F)C(F)(F)C(F)(F)F,–,inactive,inactive,inactive,inactive,inactive,inactive,–,–,–
CO[C@@H]1[C@@H](OC)[C@H](C)[C@@](O)(CC(=O)O)O[C@H]1[C@H](C)[C@H]1O[C@@]2(CC[C@@](C)([C@H]3CC[C@@](C)([C@@H]4O[C@@H]([C@H]5O[C@](C)(O)[C@H](C)C[C@@H]5C)C[C@@H]4OC4C[C@H](OC)[C@@H](OC)[C@H](C)O4)O3)O2)C[C@H](O)[C@H]1C (stereo partly specified),1.33 µM (active),inactive,–,inactive,inactive,inactive,–,–,–,–
CCCCCCCCCCCC(=O)OCC(O)CO (stereo unspecified),–,inactive,inactive,–,79.6 µM (active),inactive,–,-6.09%,inactive,inactive
COc1ccc(N)c([N+](=O)[O-])c1,–,inactive,–,–,–,inactive,–,–,–,–
CC(C)COC(=O)c1ccc(O)cc1,–,inactive,3.06 µM (active),–,3.17 µM (active),inactive,inactive,–,–,–
COc1ccc(/C=C/C(=O)c2ccc(OC)cc2OC)cc1,–,inactive,29.8 µM (active),–,3.89 µM (active),10.6 µM (active),inactive,–,inactive,22.4 µM (active)
Cc1ccc2c(c1)CCCN2,inactive,inactive,–,28.3 µM (active),39.9 µM (active),inactive,–,–,–,–
Cc1ccc(Cl)cc1N,–,inactive,55.5 µM (active),–,36.2 µM (active),inactive,inactive,–,–,–
COC(=O)Nc1nc2ccc(C(=O)C3CC3)cc2[nH]1,–,inactive,8.41 µM (active),inactive,inactive,inactive,inactive,–,–,–
COc1ccc(-n2nc(C(F)F)cc2-c2ccc(S(C)=O)cc2)cc1 (stereo unspecified),–,inactive,30.6 µM (active),35.6 µM (active),2 µM (active),inactive,inactive,–,–,–
CN(C)CC/C=C1\c2ccccc2Sc2ccc(Cl)cc21,–,inactive,–,2.75 µM (active),–,–,–,3.57%,–,–
Oc1ccc2c(c1)Cc1ccccc1-2,–,inactive,30.6 µM (active),inactive,28.3 µM (active),inactive,inactive,–,–,–

SMILES,Potency [1],outcome [2],Potency [3],Potency [4],Potency [5],Potency [6],Potency [7],max activation [8],Potency [9],Potency [10]
Cc1ccc(Nc2c(F)cccc2Cl)c(CC(=O)O)c1,inactive,inactive,–,inactive,8.71 µM (active),inactive,–,–,–,–
Cc1cc([N+](=O)[O-])ccc1N,53.8 µM (active),inactive,–,31.3 µM (active),35.1 µM (active),–,33.9 µM (active),–,–,–
Cc1ccc2nc(N)[nH]c(=O)c2c1Sc1ccncc1,–,inactive,inactive,15.5 µM (active),1.55 µM (active),inactive,–,-1.84%,–,–
O[C@@H](CNC[C@H](O)[C@H]1CCc2cc(F)ccc2O1)[C@@H]1CCc2cc(F)ccc2O1,33.5 µM (active),–,inactive,0.275 µM (active),inactive,33.5 µM (active),–,–,–,–
CC(CCc1ccc(O)cc1)NCCc1ccc(O)c(O)c1 (stereo unspecified),–,inactive,inactive,15.5 µM (active),inactive,inactive,inactive,–,–,–
O=C(O)c1cccc(Oc2ccccc2)c1,–,inactive,inactive,inactive,inactive,inactive,–,–,–,–
CC/C=C\C/C=C\C/C=C\CCCCCCCC(=O)OCC,–,–,–,–,64.8 µM (active),inactive,inactive,–,–,–
COc1cc(C(C)=O)ccc1OCCCN1CCC(c2noc3cc(F)ccc23)CC1,–,inactive,–,11 µM (active),inactive,inactive,–,–,–,–
O=C(/C=C/c1ccc([N+](=O)[O-])cc1)c1ccccc1,–,inactive,24.4 µM (active),–,1.59 µM (active),–,–,–,–,–
Nc1nc(-c2ccc([N+](=O)[O-])cc2)cs1,–,inactive,9.79 µM (active),inactive,3.6 µM (active),inactive,–,–,–,–
CCCOC(=O)c1c(Cl)c(Cl)c(Cl)c(Cl)c1C(=O)OCCC,–,–,17.2 µM (active),inactive,7.1 µM (active),inactive,inactive,–,–,–
CCCc1nc2c(C)cc(-c3nc4ccccc4n3C)cc2n1Cc1ccc(-c2ccccc2C(=O)O)cc1,–,inactive,–,inactive,7.76 µM (active),inactive,–,-2.19%,–,–
COc1cc(OC)c2ccc(=O)oc2c1,–,inactive,inactive,–,–,inactive,inactive,–,–,–
Cc1ccc2c(c1[N+](=O)[O-])C(=O)c1ccccc1C2=O,–,inactive,1.9 µM (active),inactive,inactive,5.99 µM (active),3 µM (active),–,–,–
CCCCCCCC(=O)Oc1c(Br)cc(C#N)cc1Br,–,inactive,inactive,–,35.5 µM (active),inactive,–,–,–,–
CCCCCc1ccco1,–,inactive,–,–,32.8 µM (active),inactive,inactive,–,–,–
